This is a sample that favours compounds with a hit; in the whole collection about 2.1% have one here.
IL1B NFkB pot: enhances IL-1B driven NFkB nuclear translocation. HUVEC IL-1B NFkB p65 nuclear translocation imaging. activation, % at 2 µM. 94,000 tested, 0.3% active. AID 819;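 active = activation above 40%, about the mean plus 3 SD, also judged a hit on visual image review; inconclusive = activation above 40% but not a hit on visual review; inactive = activation not above 40% and no visual hit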;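 note: percent activation is computed from the nuclear over cytoplasmic p65 intensity ratio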
TNAP act DEA: human TNAP activation, intermediate phosphate acceptor | P05186 | purified TNAP, CDP-star luminescence, 100 mM DEA, 30 min; stronger effect = higher value; scale: 0 levamisole-inhibited, 1 vehicle-only enzyme | activation factor at 20 µM | 64,000 tested, under 10 active | AID 813;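 active = activation factor of at least 2 at 20 µM, relative to controls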
PLAP act: activates human placental alkaline phosphatase; P05187; purified PLAP enzyme, luminescent substrate read-out; stronger effect = higher value; activation fold at 20 µM; 96,000 tested, 1.2% active; in the data active = activation fold above about 2
Target sequence (P05187 whole entry, looked up): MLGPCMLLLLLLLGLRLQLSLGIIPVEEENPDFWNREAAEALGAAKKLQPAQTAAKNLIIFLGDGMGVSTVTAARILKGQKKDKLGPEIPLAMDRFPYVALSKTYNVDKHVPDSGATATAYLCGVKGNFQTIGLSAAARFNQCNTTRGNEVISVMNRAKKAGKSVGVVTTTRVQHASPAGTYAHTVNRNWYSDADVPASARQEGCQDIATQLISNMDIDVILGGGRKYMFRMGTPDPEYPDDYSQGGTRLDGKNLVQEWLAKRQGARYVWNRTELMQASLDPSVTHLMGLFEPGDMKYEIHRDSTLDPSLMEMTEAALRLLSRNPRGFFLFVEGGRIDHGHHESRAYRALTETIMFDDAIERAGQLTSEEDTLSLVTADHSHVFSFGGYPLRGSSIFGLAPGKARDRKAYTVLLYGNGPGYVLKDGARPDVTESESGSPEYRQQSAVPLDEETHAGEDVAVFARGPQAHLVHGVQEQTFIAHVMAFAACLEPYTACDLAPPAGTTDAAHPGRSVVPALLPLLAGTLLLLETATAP
NFkB transloc inh: blocks IL-1B driven NFkB nuclear translocation in HUVEC cells; HUVEC IL-1B NFkB p65 nuclear translocation imaging; inhibition, % at 2 µM; 94,000 tested, 0.43% active;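 active = inhibition above about 30% together with a positive call from visual inspection of the well image, limit read from the data; inconclusive = inhibition above a set limit but visual check negative; inactive = inhibition not above a set limit, visual check negative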;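 note: nuclear over cytoplasmic p65 intensity ratio measured by imaging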
IL1B cytotox: toxic to HUVEC cells under IL-1B stimulation; HUVEC cell count loss, Hoechst imaging, IL-1B stimulated; cell count reduction, % at 2 µM; 94,000 tested, 0.41% active;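 active = cell count reduction more than 3 SD above the screen-wide mean, cut at about 70% in these data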
Large screens that a line does not name were inactive.

COc1cc(-c2nnc(SCC3(c4ccc(Br)cc4)OCCO3)o2)cc(OC)c1OC	none (no result: IL1B NFkB pot, TNAP act DEA, NFkB transloc inh, IL1B cytotox)
CC1SC(=NC(=O)C(C)N2C(=O)c3ccccc3C2=O)NC1=O (configuration not stated)	none (no result: TNAP act DEA, PLAP act)
O=C(NC1(C(F)(F)F)C(=O)Nc2c1c(=O)[nH]c(=O)n2Cc1ccccc1)c1ccc(Cl)cc1 (configuration not stated)	NFkB transloc inh 32 (no result: TNAP act DEA)
O=C(CN(C(=O)Cn1nnc(-c2ccccc2F)n1)c1cccc2c1CCCC2)NCc1ccccc1	none (no result: TNAP act DEA, PLAP act)
Clc1ccc(-c2noc(CCCOc3ccccc3)n2)cc1	NFkB transloc inh 84.4 (no result: TNAP act DEA)
COc1ccc(-n2c(C)n[nH]c2=O)cc1OC	none (no result: TNAP act DEA)
CN(c1cccc(NC(=O)COc2ccc(Cl)cc2Cl)c1)S(C)(=O)=O	none (no result: TNAP act DEA, PLAP act)
CCOC(=O)Cc1[nH]nc2c1C(C1C=CCCC1)C(C#N)=C(N)O2 (configuration not stated)	PLAP act 2.1
CN(CC(=O)NC(=O)NCc1ccco1)Cc1nc2ccccc2c(=O)[nH]1	PLAP act 2.3 (no result: IL1B NFkB pot, NFkB transloc inh, IL1B cytotox)
Cn1cc(C(=O)c2ccc(Cl)cc2Cl)cc1C(=O)N/N=C(\N)COc1cccc(C(F)(F)F)c1	PLAP act 2 (no result: TNAP act DEA)
O=C(c1cccc(S(=O)(=O)N2CCCC2)c1)c1nnc(-c2ccncc2)o1	none
CC1=NN(C(=O)Cc2ccc([N+](=O)[O-])cc2)C(O)(c2ccccc2)C1 (configuration not stated)	none (no result: TNAP act DEA)
O=C1/C(=C/c2cccc(F)c2)CSc2sccc21	none (no result: TNAP act DEA)
Cc1cccc(/C=C2\CS/C(=C\c3cccc(C)c3)C2=O)c1	NFkB transloc inh 54.3 (no result: TNAP act DEA)
Cc1csc2nc(CCNS(=O)(=O)c3cccs3)cn12	PLAP act 2.9
CC(=O)Nc1ccccc1-c1nc2ccc(C(=O)N3CCN(c4ccccc4)CC3)cc2[nH]c1=O	NFkB transloc inh 37.6
NC1=NC(c2ccc(Br)cc2)n2c(nc3ccccc32)N1 (configuration not stated)	PLAP act 2.2
Cc1csc(NC(=O)c2ccco2)n1	IL1B NFkB pot 44
CCOc1ccc(NC(=O)CNC(=O)c2ccc(OC)c(OC)c2)cc1	none
COc1ccccc1NC(=S)N1CCC(NC(=O)NC23CC4CC(CC(C4)C2)C3)CC1	none (no result: TNAP act DEA)
Cn1cnnc1SCC(=O)Nc1ccc2nc(SCc3ccccc3F)sc2c1	PLAP act 2 (no result: TNAP act DEA)
Cc1cc2c3nonc3ccc2n1-c1ccccc1	none
CCCCn1c(SCC(=O)NCc2cccs2)nc2c1c(=O)n(C)c(=O)n2C	none
CCC(=O)OCCCCCCOc1ccc(C(=O)O)cc1	none (no result: IL1B NFkB pot, TNAP act DEA, NFkB transloc inh, IL1B cytotox)
CCOC(=O)c1c(C)n(C)c2ccc(OC)c(NC(=O)CN3CCN(C4CCCCC4)CC3)c12	PLAP act 2, IL1B cytotox 87 (no result: TNAP act DEA)
Cn1ncc(Br)c1C(=O)Nc1ccc(F)cc1F	NFkB transloc inh 98.1, IL1B cytotox 87.8 (no result: TNAP act DEA, PLAP act)
O=C(CN1CCCCC1)Nc1nnc(-c2ccccc2)s1	PLAP act 2
CCOC(=O)N1CCC(N2C(=O)c3ccccc3C2Nc2ccccc2)CC1 (configuration not stated)	none (no result: TNAP act DEA)
O=C(Cn1nc(-c2ccccc2)ccc1=O)NCC1COCCO1 (configuration not stated)	NFkB transloc inh 98, IL1B cytotox 89 (no result: PLAP act)
O=C(O)C(Cc1ccccc1)N1Cc2ccccc2C1=O (configuration not stated)	IL1B NFkB pot 40 (no result: TNAP act DEA)
Cc1c(S(=O)(=O)N2CCN(c3cccc(C(F)(F)F)c3)CC2)c(=O)n(C)c(=O)n1C	none
COC(=O)Cc1[nH]nc2c1C(c1cccc(OC)c1OC)C(C#N)=C(N)O2 (configuration not stated)	PLAP act 2 (no result: IL1B NFkB pot, NFkB transloc inh, IL1B cytotox)
C=CCSC(=C(C#N)C#N)c1cc2c([nH]1)CCCC2	none (no result: TNAP act DEA)
Cc1ccc(O)c(-c2cc(C(F)(F)C(F)F)[nH]n2)c1	PLAP act 2
COc1ccc(OC)c(-c2nc(C(N)=O)c3[nH]c(=O)n(-c4ccc(F)cc4)c3n2)c1	none
COc1ccc(-c2[nH]ncc2-c2cnn(-c3ccccc3)c2)c(O)c1	PLAP act 2
COc1ccc(Cl)cc1NC(=O)CC(C)=O	none
CCOC(=O)C1=C(C)C(c2ccccc2OC)NC(=S)N1 (configuration not stated)	none (no result: TNAP act DEA)
Cc1oc(-c2cccc(Cl)c2)nc1CN1CCC(C(=O)NCCCN2CCCC2=O)CC1	none
COc1ccc(Cl)cc1NC(=O)CC(C)c1ccccc1 (configuration not stated)	NFkB transloc inh 97, IL1B cytotox 80 (no result: TNAP act DEA)
CCc1ccc(S(=O)(=O)NCc2cn3cccc(C)c3n2)s1	none
COc1ccc(/C=C\C(=O)c2c(O)ccc3c(C)cc(=O)oc23)cc1OC	none (no result: TNAP act DEA)
Cc1ccc2nc(C(C)O)[nH]c2c1 (configuration not stated)	none (no result: TNAP act DEA)
Cc1ccccc1OCCNC(=O)CNC(=O)c1ccccc1O	none
NC(=O)N1CCN(C(=O)c2ccco2)CC1	NFkB transloc inh 31.3, IL1B cytotox 84.3 (no result: TNAP act DEA)
N#Cc1c(-n2cccc2/C=N/O)sc2c1CCCC2	none
COc1ccc(N(CC(=O)Nc2ccc(C)c(C)c2)S(=O)(=O)c2c(C)n[nH]c2C)cc1	IL1B NFkB pot inconclusive, PLAP act 2.1
O=c1nc(N2CCCCC2)nc(Nc2ccccc2)[nH]1	PLAP act 2.3 (no result: TNAP act DEA)
Cc1cccc2cc(C#N)c(SCCN3CCCCC3)nc12	NFkB transloc inh 96.9, IL1B cytotox 84.2 (no result: PLAP act)
CCCCCn1c(CN(C)Cc2ccccc2)nc2c1c(=O)n(C)c(=O)n2C	PLAP act 2
Cc1cc2oc(=O)cc(COC(=O)c3cccc(N(C)C)c3)c2cc1C	none (no result: IL1B NFkB pot, PLAP act, NFkB transloc inh, IL1B cytotox)
Cc1cc(Cl)c(S(=O)(=O)N2CCCC2)cc1OCC(=O)NC1CCCCC1	PLAP act 2 (no result: TNAP act DEA)
CC1CCCN(C(=O)COC(=O)c2n[nH]c3ccccc23)C1 (configuration not stated)	PLAP act 2
COc1ccc(OC)c(C(=O)CSc2nc3ncccc3[nH]2)c1	PLAP act 2.8 (no result: IL1B NFkB pot, NFkB transloc inh, IL1B cytotox)
Brc1ccc(-c2nc3ncccn3c2NC2CCCCC2)o1	none (no result: TNAP act DEA)
N=C(N)SCc1nc2ccccc2c(=O)n1-c1ccccc1Cl	none (no result: TNAP act DEA)
Cn1c(=O)c(C(=O)Nc2cccnc2)c(O)c2ccccc21	none (no result: PLAP act)
COc1cccc(CNC(=O)C2CCN(c3cnccn3)CC2)c1	none (no result: PLAP act)
COCCNC(=O)CN(C(=O)Cn1nnc2ccccc21)c1ccc(C)c(F)c1	none (no result: TNAP act DEA, PLAP act)
COCc1[nH]nc2c1C(c1ccccc1Cl)C(C#N)=C(N)O2 (configuration not stated)	IL1B cytotox 88
CCCCNc1ccccc1C(=O)OCC(=O)Nc1ccc(S(N)(=O)=O)cc1	PLAP act 2.1 (no result: TNAP act DEA)
COc1ccc(-c2[nH]ncc2Oc2ccccc2OC)c(O)c1	PLAP act 2.5
Cn1c(=O)oc2cc(S(=O)(=O)Nc3cccc4c3CCCC4)ccc21	none (no result: IL1B NFkB pot, NFkB transloc inh, IL1B cytotox)
Fc1ccc2[nH]c3c(N4CCN(C5CCCCC5)CC4)ncnc3c2c1	PLAP act 2.3 (no result: IL1B NFkB pot, NFkB transloc inh, IL1B cytotox)
CC(=O)OC1COC(N2CCc3cc(Br)c([N+](=O)[O-])cc32)C(OC(C)=O)C1OC(C)=O (configuration not stated)	none (no result: TNAP act DEA)
CCc1cccc(NC(=O)CN(c2ccc(OC)cc2)S(=O)(=O)c2c(C)n[nH]c2C)c1	IL1B NFkB pot inconclusive, PLAP act 2.4

Bioassay records deposited in PubChem by several laboratories.
